{"source": "PubChem BioAssay AID1159580", "about": "(chemical genetic matrix, 2015)", "assay": "chemical genetic growth profiling, strain panel (AID 1159580);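 note: tested at 20 µM; growth read once vehicle control cultures reached saturation at 30 °C; 1 = growth at the plate median or of vehicle wells; lower values mean less growth of the strain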", "conditions": "growth OD", "note": "About 2,000 (36%) of roughly 5,500 compounds were called active. Roughly 18% stayed inconclusive and do not appear here. This is one part of the list. Values without a mark were called inactive. Cut-off read from the data, not from the text of the source: active = normalized growth mostly below about 0.91 (no sharp cut-off); inconclusive = no clear call, values can overlap the other calls; inactive = mostly above about 0.92.", "data": [{"smiles": "CC(C)=CCc1c(O)cc2oc(C)cc(=O)c2c1O", "values": [{"measurement": "normalized growth", "setting": "S. cerevisiae deletion strains, locus YJR043C, strain POL32, stronger effect = lower value", "value": "0.847 (active)"}, {"measurement": "normalized growth", "setting": "S. cerevisiae deletion strains, locus YJR066W, strain TOR1, stronger effect = lower value", "value": 0.941}, {"measurement": "normalized growth", "setting": "S. cerevisiae deletion strains, locus YJR075W, strain HOC1, stronger effect = lower value", "value": 1.03}, {"measurement": "normalized growth", "setting": "S. cerevisiae deletion strains, locus YKL009W, strain mrt4, stronger effect = lower value", "value": 0.974}, {"measurement": "normalized growth", "setting": "S. cerevisiae deletion strains, locus YKL068W, stronger effect = lower value", "value": 0.982}, {"measurement": "normalized growth", "setting": "S. cerevisiae deletion strains, locus YKL085W, strain MDH1 (second series), stronger effect = lower value", "value": 0.983}, {"measurement": "normalized growth", "setting": "S. cerevisiae deletion strains, locus YKL085W, strain MDH1, stronger effect = lower value", "value": 0.983}, {"measurement": "normalized growth", "setting": "S. cerevisiae deletion strains, locus YKL160W, strain elf1, stronger effect = lower value", "value": 0.963}, {"measurement": "normalized growth", "setting": "S. cerevisiae deletion strains, locus YKL190W, strain CNB1, stronger effect = lower value", "value": 1}, {"measurement": "normalized growth", "setting": "S. cerevisiae deletion strains, locus YKR001C, strain vps1, stronger effect = lower value", "value": "0.723 (active)"}, {"measurement": "normalized growth", "setting": "S. cerevisiae deletion strains, locus YKR026C, strain gcn3, stronger effect = lower value", "value": 0.977}, {"measurement": "normalized growth", "setting": "S. cerevisiae deletion strains, locus YKR091W, strain srl3, stronger effect = lower value", "value": 0.98}, {"measurement": "normalized growth", "setting": "S. cerevisiae deletion strains, locus YLL001W, strain dnm1, stronger effect = lower value", "value": 0.964}, {"measurement": "normalized growth", "setting": "S. cerevisiae deletion strains, locus YLL026W, stronger effect = lower value", "value": 0.981}, {"measurement": "normalized growth", "setting": "S. cerevisiae deletion strains, locus YLL041C, strain sdh2, stronger effect = lower value", "value": 0.979}, {"measurement": "normalized growth", "setting": "S. cerevisiae deletion strains, locus YLR027C, strain aat2, stronger effect = lower value", "value": 0.983}, {"measurement": "normalized growth", "setting": "S. cerevisiae deletion strains, locus YLR039C, strain RIC1, stronger effect = lower value", "value": 0.834}, {"measurement": "normalized growth", "setting": "S. cerevisiae deletion strains, locus YLR058C, strain SHM2, stronger effect = lower value", "value": 0.966}, {"measurement": "normalized growth", "setting": "S. cerevisiae deletion strains, locus YLR102C, strain apc9, stronger effect = lower value", "value": 0.987}, {"measurement": "normalized growth", "setting": "S. cerevisiae deletion strains, locus YLR113W, strain HOG1, stronger effect = lower value", "value": "0.854 (active)"}, {"measurement": "normalized growth", "setting": "S. cerevisiae deletion strains, locus YLR221C, strain rsa3, stronger effect = lower value", "value": 0.95}, {"measurement": "normalized growth", "setting": "S. cerevisiae deletion strains, locus YLR258W, strain gsy2, stronger effect = lower value", "value": 0.97}, {"measurement": "normalized growth", "setting": "S. cerevisiae deletion strains, locus YLR262C, strain YPT6 (second series), stronger effect = lower value", "value": "0.781 (active)"}, {"measurement": "normalized growth", "setting": "S. cerevisiae deletion strains, locus YLR268W, strain sec22, stronger effect = lower value", "value": 0.939}, {"measurement": "normalized growth", "setting": "S. cerevisiae deletion strains, locus YLR320W, strain mms22, stronger effect = lower value", "value": 0.961}, {"measurement": "normalized growth", "setting": "S. cerevisiae deletion strains, locus YLR330W, strain CHS5, stronger effect = lower value", "value": 0.937}, {"measurement": "normalized growth", "setting": "S. cerevisiae deletion strains, locus YLR342W, strain FKS1, stronger effect = lower value", "value": 0.974}, {"measurement": "normalized growth", "setting": "S. cerevisiae deletion strains, locus YLR357W, strain rsc2, stronger effect = lower value", "value": 0.913}, {"measurement": "normalized growth", "setting": "S. cerevisiae deletion strains, locus YLR370C, strain arc18, stronger effect = lower value", "value": 0.996}, {"measurement": "normalized growth", "setting": "S. cerevisiae deletion strains, locus YLR371W, strain rom2, stronger effect = lower value", "value": 0.957}, {"measurement": "normalized growth", "setting": "S. cerevisiae deletion strains, locus YLR384C, strain iki3, stronger effect = lower value", "value": 0.976}, {"measurement": "normalized growth", "setting": "S. cerevisiae deletion strains, locus YLR418C, strain cdc73, stronger effect = lower value", "value": 0.898}, {"measurement": "normalized growth", "setting": "S. cerevisiae deletion strains, locus YML016C, strain PPZ1, stronger effect = lower value", "value": 0.997}, {"measurement": "normalized growth", "setting": "S. cerevisiae deletion strains, locus YML032C, strain rad52, stronger effect = lower value", "value": 0.907}, {"measurement": "normalized growth", "setting": "S. cerevisiae deletion strains, locus YML120C, strain ndi1, stronger effect = lower value", "value": 0.98}, {"measurement": "normalized growth", "setting": "S. cerevisiae deletion strains, locus YML124C, strain tub3, stronger effect = lower value", "value": 0.985}, {"measurement": "normalized growth", "setting": "S. cerevisiae deletion strains, locus YMR058W, strain fet3, stronger effect = lower value", "value": 0.946}, {"measurement": "normalized growth", "setting": "S. cerevisiae deletion strains, locus YMR078C, strain ctf18, stronger effect = lower value", "value": 0.994}, {"measurement": "normalized growth", "setting": "S. cerevisiae deletion strains, locus YMR125W, strain sto1, stronger effect = lower value", "value": 0.981}, {"measurement": "normalized growth", "setting": "S. cerevisiae deletion strains, locus YMR129W, stronger effect = lower value", "value": 0.98}, {"measurement": "normalized growth", "setting": "S. cerevisiae deletion strains, locus YMR205C, strain PFK2, stronger effect = lower value", "value": 0.954}, {"measurement": "normalized growth", "setting": "S. cerevisiae deletion strains, locus YMR223W, strain ubp8, stronger effect = lower value", "value": 0.931}, {"measurement": "normalized growth", "setting": "S. cerevisiae deletion strains, locus YMR231W, strain pep5, stronger effect = lower value", "value": 0.981}, {"measurement": "normalized growth", "setting": "S. cerevisiae deletion strains, locus YMR263W, strain SAP30, stronger effect = lower value", "value": 0.992}, {"measurement": "normalized growth", "setting": "S. cerevisiae deletion strains, locus YMR307W, strain GAS1, stronger effect = lower value", "value": "0.549 (active)"}, {"measurement": "normalized growth", "setting": "S. cerevisiae deletion strains, locus YNL067W, strain RPL9B, stronger effect = lower value", "value": 1.01}, {"measurement": "normalized growth", "setting": "S. cerevisiae deletion strains, locus YNL071W, strain lat1, stronger effect = lower value", "value": 0.975}, {"measurement": "normalized growth", "setting": "S. cerevisiae deletion strains, locus YNL153C, strain GIM3, stronger effect = lower value", "value": 0.932}, {"measurement": "normalized growth", "setting": "S. cerevisiae deletion strains, locus YNL183C, strain NPR1, stronger effect = lower value", "value": 0.91}, {"measurement": "normalized growth", "setting": "S. cerevisiae deletion strains, locus YNL209W, strain ssb2, stronger effect = lower value", "value": 0.996}, {"measurement": "normalized growth", "setting": "S. cerevisiae deletion strains, locus YNL233W, strain BNI4, stronger effect = lower value", "value": 0.926}, {"measurement": "normalized growth", "setting": "S. cerevisiae deletion strains, locus YNL248C, strain rpa49, stronger effect = lower value", "value": 0.968}, {"measurement": "normalized growth", "setting": "S. cerevisiae deletion strains, locus YNL250W, strain rad50, stronger effect = lower value", "value": 0.993}, {"measurement": "normalized growth", "setting": "S. cerevisiae deletion strains, locus YNL271C, strain bni1, stronger effect = lower value", "value": 0.98}, {"measurement": "normalized growth", "setting": "S. cerevisiae deletion strains, locus YNL298W, strain CLA4, stronger effect = lower value", "value": 0.954}, {"measurement": "normalized growth", "setting": "S. cerevisiae deletion strains, locus YNL307C, strain MCK1, stronger effect = lower value", "value": 0.989}, {"measurement": "normalized growth", "setting": "S. cerevisiae deletion strains, locus YNL322C, strain KRE1 (second series), stronger effect = lower value", "value": 0.964}, {"measurement": "normalized growth", "setting": "S. cerevisiae deletion strains, locus YNR049C, strain mso1, stronger effect = lower value", "value": 0.964}, {"measurement": "normalized growth", "setting": "S. cerevisiae deletion strains, locus YNR052C, strain pop2, stronger effect = lower value", "value": 1}, {"measurement": "normalized growth", "setting": "S. cerevisiae deletion strains, locus YOL012C, strain htz1", "value": 1.24}, {"measurement": "normalized growth", "setting": "S. cerevisiae deletion strains, locus YOL147C, strain pex11, stronger effect = lower value", "value": 0.954}, {"measurement": "normalized growth", "setting": "S. cerevisiae deletion strains, locus YOR001W, strain rrp6, stronger effect = lower value", "value": 0.981}, {"measurement": "normalized growth", "setting": "S. cerevisiae deletion strains, locus YOR061W, strain CKA2, stronger effect = lower value", "value": 0.955}, {"measurement": "normalized growth", "setting": "S. cerevisiae deletion strains, locus YOR069W, strain VPS5, stronger effect = lower value", "value": 0.987}, {"measurement": "normalized growth", "setting": "S. cerevisiae deletion strains, locus YOR070C, strain gyp1, stronger effect = lower value", "value": 0.983}, {"measurement": "normalized growth", "setting": "S. cerevisiae deletion strains, locus YOR080W, strain dia2, stronger effect = lower value", "value": 1}, {"measurement": "normalized growth", "setting": "S. cerevisiae deletion strains, locus YOR083W, strain WHI5, stronger effect = lower value", "value": 0.947}, {"measurement": "normalized growth", "setting": "S. cerevisiae deletion strains, locus YOR106W, strain vam3, stronger effect = lower value", "value": 0.934}, {"measurement": "normalized growth", "setting": "S. cerevisiae deletion strains, locus YOR136W, strain idh2, stronger effect = lower value", "value": 0.979}, {"measurement": "normalized growth", "setting": "S. cerevisiae deletion strains, locus YOR144C, strain elg1, stronger effect = lower value", "value": 0.965}, {"measurement": "normalized growth", "setting": "S. cerevisiae deletion strains, locus YOR184W, strain ser1, stronger effect = lower value", "value": "0.829 (active)"}, {"measurement": "normalized growth", "setting": "S. cerevisiae deletion strains, locus YOR231W, strain MKK1, stronger effect = lower value", "value": 0.958}, {"measurement": "normalized growth", "setting": "S. cerevisiae deletion strains, locus YOR265W, strain rbl2, stronger effect = lower value", "value": 0.971}, {"measurement": "normalized growth", "setting": "S. cerevisiae deletion strains, locus YOR270C, strain vph1, stronger effect = lower value", "value": 1.08}, {"measurement": "normalized growth", "setting": "S. cerevisiae deletion strains, locus YOR290C, strain snf2, stronger effect = lower value", "value": 0.939}, {"measurement": "normalized growth", "setting": "S. cerevisiae deletion strains, locus YOR316C, strain cot1, stronger effect = lower value", "value": 0.997}, {"measurement": "normalized growth", "setting": "S. cerevisiae deletion strains, locus YPL051W, strain arl3, stronger effect = lower value", "value": 0.952}, {"measurement": "normalized growth", "setting": "S. cerevisiae deletion strains, locus YPL055C, strain LGE1, stronger effect = lower value", "value": 0.945}, {"measurement": "normalized growth", "setting": "S. cerevisiae deletion strains, locus YPL078C, strain atp4, stronger effect = lower value", "value": 0.966}, {"measurement": "normalized growth", "setting": "S. cerevisiae deletion strains, locus YPL106C, strain sse1, stronger effect = lower value", "value": 0.978}, {"measurement": "normalized growth", "setting": "S. cerevisiae deletion strains, locus YPL240C, strain hsp82, stronger effect = lower value", "value": 0.982}, {"measurement": "normalized growth", "setting": "S. cerevisiae deletion strains, locus YPL256C, strain CLN2, stronger effect = lower value", "value": 1.01}, {"measurement": "normalized growth", "setting": "S. cerevisiae deletion strains, locus YPR119W, strain clb2, stronger effect = lower value", "value": 0.995}, {"measurement": "normalized growth", "setting": "S. cerevisiae deletion strains, locus YPR141C, strain kar3, stronger effect = lower value", "value": 1}, {"measurement": "normalized growth", "setting": "S. cerevisiae deletion strains, locus YPR163C, strain tif3, stronger effect = lower value", "value": 0.975}, {"measurement": "normalized growth", "setting": "S. cerevisiae deletion strains, locus YPR167C, strain met16, stronger effect = lower value", "value": 0.956}, {"measurement": "normalized growth", "setting": "S. cerevisiae deletion strains, strain wtn01, stronger effect = lower value", "value": "0.891 (active)"}, {"measurement": "normalized growth", "setting": "S. cerevisiae strains, strain wild type, stronger effect = lower value", "value": 0.922}]}]}
